# Screening data deposited in PubChem by National Center for Advancing Translational Sciences (NCATS).
# KDM4E inh: blocks human JMJD2E demethylase activity; B2RXH2; JMJD2E catalytic domain, FDH-coupled NADH fluorescence (FDH is formaldehyde dehydrogenase); 1.6% of 230,000 active; Potency, µM (series often up to 57.1 µM), inactives show top-dose activity change, negative = inhibition, actives largely listed as inhibitors;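 also: potency is read from the fitted curve at half-maximal effect; 0% = wells with enzyme and -100% = buffer wells without enzyme; nearly all actives have a fitted effect of over 50% in size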
# Target sequence (B2RXH2 1-337 limits assumed): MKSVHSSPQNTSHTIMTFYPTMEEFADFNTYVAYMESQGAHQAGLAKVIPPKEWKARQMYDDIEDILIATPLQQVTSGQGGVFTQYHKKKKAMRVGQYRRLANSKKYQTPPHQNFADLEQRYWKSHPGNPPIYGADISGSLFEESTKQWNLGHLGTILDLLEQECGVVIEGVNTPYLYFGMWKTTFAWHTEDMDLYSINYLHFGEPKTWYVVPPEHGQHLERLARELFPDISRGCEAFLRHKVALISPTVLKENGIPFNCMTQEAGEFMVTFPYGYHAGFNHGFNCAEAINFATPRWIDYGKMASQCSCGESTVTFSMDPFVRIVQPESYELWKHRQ
# HPGD block: blocks human HPGD enzyme activity; Potency, µM, for inactives: at the top dose activity change, negative = inhibition, usual class: inhibitors; purified HPGD, NADH fluorescence kinetic, PGE2 substrate; 4.3% of 150,000 active; P15428; AID 894; also: potency is read from the fitted curve at half-maximal effect
# Target sequence (P15428 whole entry, looked up): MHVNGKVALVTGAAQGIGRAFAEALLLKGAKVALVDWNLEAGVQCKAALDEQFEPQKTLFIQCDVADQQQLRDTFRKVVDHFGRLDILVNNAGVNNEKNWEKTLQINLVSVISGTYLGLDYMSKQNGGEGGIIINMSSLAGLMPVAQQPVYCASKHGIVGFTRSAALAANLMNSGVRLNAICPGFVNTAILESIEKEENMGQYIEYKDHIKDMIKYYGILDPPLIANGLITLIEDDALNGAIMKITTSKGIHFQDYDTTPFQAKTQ
#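 NADH formation kinetics: reaction with 30 uM PGE2 and 1 mM NAD+ (final), 20 nM enzyme, Tris-HCl pH 8 with Tween 20, after 15 min compound preincubation at room temperature. Fluorescence change, last versus first of five reads.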
# PNC inhibitor: perinucleolar compartment assembly inhibition. PC3M PTB-GFP, PNC prevalence imaging, 16 h; stronger effect = lower value. activity change (PNC), negative = inhibition, % at 10 µM. 3.1% of 140,000 active. AID 2417;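 active = readout at or below -70, meaning at least 70% loss of cells showing the perinucleolar compartment, a nuclear body marking cancer cells; inconclusive = readout between -30 and a set limit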;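 also: plate controls were DMSO wells for no effect and camptothecin positive control wells for full effect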
#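 Compounds are pinned in duplicate onto adhered PC3M cells stably expressing GFP-tagged PTB and incubated 16 h at 37 C. Cells are then fixed, nuclei stained with Hoechst, and PNC-positive cells counted.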
# ALDH1A1 block: ALDH1A1 (human) enzyme inhibition; P00352; Purified ALDH1A1, NADH fluorescence, propionaldehyde substrate; Potency, µM (doses to about 75.3 µM), without a hit: at the highest dose activity, negative = inhibition, usual class: inhibitors; 7.3% of 220,000 active; AID 1030;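 also: potency is read from the fitted curve at half-maximal effect; plate controls were no enzyme wells and a reference inhibitor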
# * hit, by the source's call; ? = inconclusive; . = no result shown; ! = not active in a repeat; [ ] = remark or other dose. An excerpt weighted towards active compounds, which were near 11% of everything screened. Unless noted, calls follow the shape of the dose curve; as a rule, active = well fitted inhibition curve with a large enough effect (not every such curve was filed as active); inconclusive = small, poorly fitted or top-dose-only effect, or another doubt; inactive = no such curve, though single readings can be large or run the other way. Unless noted, % is scaled to controls: 0 for no effect and ±100 for the full control effect.
SMILES,KDM4E inh,HPGD block,PNC inhibitor,ALDH1A1 block
Cc1cc(C)c2c(-n3cccc3)c(C(=O)NNS(=O)(=O)c3ccccc3)sc2n1,0.9%,-8.2%,-15.2,4.47µM*
COc1ccc(/C=C/CN2CCCC(C(=O)c3ccc(OC)c(F)c3)C2)cc1 (stereo not given),-10.4%,.,.,?
COc1ccc(/C=N/NC(=O)c2cccnc2)c(C(=O)O)c1OC,6.0%,.,.,.
Cc1ccc(Cl)cc1NC(=O)COC(=O)c1ccc(COc2ccc3c(C)cc(=O)oc3c2)cc1,?,?,-112.9*,?
O=C(c1cnc2n(c1=O)CCS2)N(c1ccccc1)C1CCCCC1,-1.0%,-9.9%,-106.3*,3.4%
c1ccc(CNC2=NCCCC2)cc1,-3.1%,.,-8.6,5.3%
Cn1cccc1Cc1nnc(SCC(=O)N2CCN(c3ccccc3)CC2)n1-c1ccc(F)cc1,-29.9%,1.3%,-0.7,14.1µM*
O=C(N/N=C/c1cccc([N+](=O)[O-])c1)c1ccc2nc[nH]c2c1,3.5%,-22.9%,?,11.2µM*
Cn1nc(-c2ccc(NCCO)c([N+](=O)[O-])c2)c2ccccc2c1=O,-3.5%,.,.,?
CCOC(=O)c1csc(N)c1-c1ccc([N+](=O)[O-])cc1,1.0%,.,.,.
COc1ccc(CN(C)C(=O)COC(=O)c2c(-c3ccccc3Cl)noc2C)cc1,-0.6%,.,.,?
Cc1ccc(C)c(NC(=O)Cc2nc(CCl)cs2)c1,-6.1%,-7.5%,?,?
COc1ccc(-c2cnc(SCC(=O)Nc3nc(C(C)(C)C)cs3)n2Cc2ccco2)cc1,-19.6%,-10.9%,8.7,?
CCNC(=S)NNC(=O)c1csc2c1CCC(C)C2 (stereo not given),5.0%,-10.1%,-12.8,-5.9%
O=C(COc1ccc([N+](=O)[O-])cc1Cl)NCC1CCCO1 (stereo not given),-3.1%,.,.,-2.4%
O=C(NC1c2ccccc2-c2ccccc21)c1ccco1,2.5%,-7.7%,?,-3.3%
CCCCc1ccc(/C=C2\C(=O)c3ccccc3C(O)=C2C(=O)OCC)cc1,?,8.91µM*,42.5,?
COC(=O)c1cc(CC(=O)c2ccc(O)cc2O)c(C)o1,-0.5%,15.8µM*,31.9,5.3%
CCC(C)NC(=O)CSc1nc(-c2cccs2)cc(C(F)(F)F)n1 (stereo not given),11.1%,?,16.0,-2.6%
O=S(=O)(NC1CCN(Cc2ccccc2)CC1)c1ccc2ccccc2c1,-7.7%,.,.,22.4µM*
COc1ccc(-c2nnc(SCC(=O)Nc3ncc(C)s3)n2-c2ccccc2)cc1OC,-0.2%,-9.6%,?,3.7%
CCCOc1ccc(Cc2nc(N)nc(N)n2)cc1,2.3%,-12.3%,-10.8,2.8%
COC(=O)c1ccc(CSc2n[nH]c(=S)s2)o1,?,?,?,3.55µM*
CN(C)CCCOC1C(C(O)CO)OC2OC(C)(C)O[C@@H]21 (stereo not given in full),3.1%,-6.5%,.,2.3%
CCC(=O)N(Cc1ccc(S(N)(=O)=O)cc1)C1CC(=O)N(c2ccccc2)C1=O (stereo not given),-0.2%,.,.,13.2%
SMILES,KDM4E inh,HPGD block,PNC inhibitor,ALDH1A1 block
O=C(CN1CCN(c2ccccc2O)CC1)Nc1cc([N+](=O)[O-])ccc1Cl,-13.6%,.,.,22.4µM*
CC(=O)N[C@@H](C)C(=O)N1CCN(S(=O)(=O)c2ccc(Cl)cc2)CC1,-2.1%,.,.,7.9%
COC(=O)c1c(NC(=O)CC2SC(N)=NC2=O)sc(C)c1C (stereo not given),-11.8%,.,.,8.5%
Cn1ccnc1SCC(=O)c1cc2ccccc2o1,-9.1%,-20.5%,?,20µM*
CN(C1CCCCC1)S(=O)(=O)c1ccc(S(=O)(=O)N(CC(=O)Nc2ccccc2)C2CC2)cc1,0.0%,.,.,.
CCOC(=O)c1c(C)nc(SCC(N)=O)c(C#N)c1-c1ccccc1,10.1%,-0.1%,-113.8*,?
CCn1c(SCC(=O)N/N=C/C=C/c2ccco2)nc2ccccc21,-7.6%,-14.4%,61.0,12.6µM*
COc1ccc(OCCOCCOc2ccc(C)cc2[N+](=O)[O-])cc1,6.9%,?,18.5,25.1µM*
COC(=O)CN=C1OC(=O)N2C(=O)C3=C4C(C[C@H]5C(=O)N(c6ccccc6)C(=O)[C@H]5[C@H]4[C@@]12Cc1ccccc1)[C@H]1C(=O)N(c2ccccc2)C(=O)[C@H]1[C@H]3C (stereo not given in full),0.7%,-9.2%,.,-6.2%
CCC1=C2CC[C@H]3C(=O)N(CC)C(=O)[C@H]3[C@H]2[C@@]2(Cc3ccccc3)C(=O)N(CC3CC3)C(=O)N2C1=O,-6.0%,-8.8%,.,-0.3%
N#CCCn1cc(C(=O)Nc2ccc([N+](=O)[O-])cc2)c(-c2cccs2)n1,-3.7%,-15.2%,72.8,22.4µM*
O=C(CCSCCC(=O)NCc1ccco1)NCc1ccco1,?,15.8µM*,26.8,17.8µM*
C=CCOCCN1C(=O)C2C3C=CC(C2C1=O)C1C2C(=O)N(CCOCC=C)C(=O)C2C31 (stereo not given),-1.2%,.,.,14.1µM*
CC(C)(C)NS(=O)(=O)c1ccc(CCC(=O)Nc2ccc3c(c2)OCCO3)cc1,8.3%,-5.7%,-15.4,3.98µM*
O=C(O)/C(=C\c1ccccc1)Cc1ccccc1,.,-5.5%,.,-1.5%[13.5 µM]
CC(O)CNCCNCc1c(OCc2ccccc2)ccc2ccccc12 (stereo not given),10.9%,-9.2%,-8.9,28.2µM*
CN(C)c1ccc(C2CC(=O)C=C(Nc3ccccc3N)C2)cc1 (stereo not given),-7.8%,.,.,.
CC1CN(C(=O)/C(C#N)=C2\N=C(NC(=O)c3ccccc3Cl)c3ccccc32)CC(C)O1 (stereo not given),2.9%,-13.3%,16.6,?
COc1ccc(C[C@@H]2C(=O)N[C@H](C)C(=O)N(C)[C@@H]3Cc4ccc(cc4)Oc4cc(ccc4O)C[C@H](C(=O)N[C@@H](C)C(=O)N[C@H](C)C(=O)N2C)N(C)C3=O)cc1,.,-5.6%,.,-0.2%[13.5 µM]
O=C(c1ccco1)N1C(=O)c2cccc3cccc1c23,?,?,22.5,?
CC(=O)OC[C@@H]1O[C@@H](O/N=C2/C[C@@H](O)[C@@H](O)[C@@H]3[C@H]4C(=O)N(c5ccc(F)cc5F)C(=O)[C@@H]4CC[C@H]23)[C@H](OC(C)=O)[C@H](OC(C)=O)[C@@H]1OC(C)=O,.,.,.,0.6%[13.5 µM]
COc1ccccc1CN1C(=O)[C@@H]2C(CCC(N)=O)NC3(C(=O)Nc4c3ccc(Cl)c4C)[C@@H]2C1=O (stereo not given in full),11.4%,-8.3%,48.9,0.224µM*
O=C(CSc1nnc(C2COc3ccccc3O2)o1)Nc1ccc(F)cc1Cl (stereo not given),14.6%,.,.,10µM*
C=C/C(=C\C)C[C@@H](CC(=O)N[C@@H](CCC(=O)O)CC(=O)O)NC(=O)[C@@H]1CNCC[C@H]1NC(=O)C[C@@H](NC(=O)C[C@H](Cc1ccccc1)NC(=O)[C@@H]1CCCC[C@H]1N)C(C)C,8.1%,-4.9%,.,8.4%
Cc1ccc(NS(=O)(=O)c2ccc(C(=O)N3CCCN(C)CC3)cc2)cc1,-0.2%,1.5%,-100.0*,-0.1%
SMILES,KDM4E inh,HPGD block,PNC inhibitor,ALDH1A1 block
CCOC(=O)c1c(NC(=O)C2CCCO2)sc(C)c1C (stereo not given),?,.,.,14.1µM*
COC(=O)c1c(NC(=O)c2ccco2)sc2c1CCC2,?,?,-23.6,?
CCOC(=O)c1cc(C)nc(Sc2ccc(C)cc2)c1C#N,-2.1%,.,.,.
CC(C)Oc1ccc(C(=O)NC(Cc2c[nH]c3ccccc23)C(=O)NN)cc1 (stereo not given),0.2%,.,.,.
Cc1[nH]c(=S)c(C#N)c(-c2ccco2)c1C(=O)N(C)C,?,.,.,28.2µM*
CC(=O)NCCNc1nc(-c2ccc(N(C)C)cc2)nc2ccccc12,?,-26.9%,.,?
CCOC(=O)c1c(NC(=O)Cn2cnc3scc(-c4ccc(C)cc4)c3c2=O)sc(C)c1C,0.6%,-29.5%,?,14.1µM*
CCOC(=O)N1CCC(N2CCN(S(=O)(=O)c3ccc(NC(C)=O)cc3)CC2)CC1,?,2.1%,?,?
CC(=O)Nc1c(C(=O)N2CCCCCC2)cnn1-c1ccccc1,-0.7%,?,-27.5,11.7%
NCCCc1c(-c2ccccc2)nc(N)[nH]c1=O,.,-11.2%,.,8.8%[13.5 µM]
Cc1ccc(N2C(=O)C3C(C2=O)C(C(=O)c2ccc(Cl)cc2)N2CCCC32)cc1 (stereo not given),?,-23.2%,?,?
